# High-throughput results from PubChem.
# Compounds with a hit are over-represented: about 2.2% of the library has one in this group of screens.
# TDP-43 yeast inh – qHTS of TDP-43 Inhibitors. hit rate 1.8% among 410,000. TDP-43 expressing yeast growth rescue, BacTiter-Glo, 24 h. Potency, µM (series often up to 46.1 µM), for inactives: at the top dose growth rescue (activation), hits mostly activators; further: % of control where 0% means no effect; nearly all actives have a fitted effect of over 50% in size
#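 In this qHTS, compounds that restore growth of yeast expressing TDP-43 appear as activators. Cells (OD600=0.02, galactose medium, raffinose-pregrown) are incubated with compound 24 hr at 30 deg C and growth is quantified by BacTiter-Glo.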
# aSyn rescue – qHTS of alpha-syn Inhibitors | Potency, µM (doses to about 46.1 µM), for the others: top-dose growth rescue (activation), actives largely listed as activators | hit rate 0.14% among 370,000 | Yeast expressing alpha-synuclein, growth rescue, BacTiter-Glo, 24 h; further: % of control where 0% means no effect; nearly all actives have a fitted effect of over 65% in size
#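 Readout is rescue of growth in alpha-synuclein-expressing yeast, so inhibitors of toxicity appear as activators. Growth after 24 hr at 30 deg C in galactose medium is quantified by luminescence.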
# FUS yeast rescue – qHTS for Suppressors of FUS Proteinopathy: Primary screen using FUS-linked yeast assay; Potency, µM (top dose mostly 76.6 µM), hits mostly activators; S. cerevisiae FUS-expressing, growth rescue, OD600, 24 h; AID 1347120, 2019; hit rate 0.24% among 390,000;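 further: plate controls were DMSO vehicle for no effect and reference control for full effect; nearly all actives have a fitted effect of over 55% in size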
#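 Read-out: OD at 600 nm after 24hr at 30C, reporting rescue of FUS-induced yeast toxicity. Cells at OD 0.005 in galactose (2%) minimal medium; compounds tested in a dilution series; CP55940 titration from 92uM final as control.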
# Mito fusion act – qHTS Assay for Small Molecule Inhibitors of Mitochondrial Division or Activators of Mitochondrial Fusion; Potency, µM (titrated, usually from 46.1 µM), inactives show top-dose growth rescue (activation), most hits filed as activators; S. cerevisiae fusion-defective mutant growth rescue, CellTiterGlo 48 h; hit rate 0.23% among 320,000; AID 485298, 2010; further: % of control where 0% means no effect; nearly all actives have a fitted effect of over 45% in size
#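 S. cerevisiae fusion-defective temperature-sensitive mutants (e.g. fzo1-1, mgm1-5) grown 48 h at 37C in YPEG (ethanol/glycerol non-fermentable) medium with 23 nl compound per well; growth rescue read as CellTiterGlo luminescence.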
# Abeta yeast res – qHTS for compounds that reverse cellular toxicity of Amyloid beta (A-beta) peptide in yeast: Primary Screen | yeast expressing A-beta42, growth rescue, OD600, 48 h; response scale: 0% DMSO, 100% iron-clioquinol control | Potency, µM (highest dose often 46.1 µM), hits mostly activators | hit rate 0.063% among 410,000 | AID 1347071, 2019; further: nearly all actives have a fitted effect of over 55% in size
#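 Yeast growth medium received pinned compounds, then yeast cells expressing toxic A-beta were added; plates incubated at 30 C for 48 hr. Growth read as absorbance at 600 nm, normalized to DMSO and equimolar FeCl3 plus clioquinol controls.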
# Numbers without * were called inactive; i = inactive; ? = inconclusive; . = no result shown; ! = repeats disagree; [ ] = remark or other dose. The call rests on the fitted dose curve; in most records, active means well fitted curve in the direction sought with a large enough effect; inconclusive means small, poorly fitted or top-dose-only effect, or another doubt; inactive means no such curve, though single readings can be large; an effect the other way counts as inactive or inconclusive. Potency means the concentration at half of the fitted maximal effect.
SMILES,TDP-43 yeast inh,aSyn rescue,FUS yeast rescue,Mito fusion act,Abeta yeast res
O=C(CN1C(=O)C(=O)N(C2CCCC2)C1=O)Nc1cc(Cl)ccc1[N+](=O)[O-],-11%,-2%,.,.,i
O=C(Nc1ccc(F)cc1F)N1CCCC(c2nc(-c3ccc(F)cc3)no2)C1 (configuration not stated),13µM*,0%,?,13%,i
CC(C)(C)OC(=O)N1CCN(C(=O)c2ncn3c2c(=O)[nH]c2ccccc23)CC1,0%,4%,i,.,i
Cc1ccc(C(=O)O/N=C2\CCCc3ccccc32)cc1,24%,.,i,-1%,i
Cc1ccc(-n2nc(C)c3nc(CCC(=O)Nc4cccc(C)c4C)c(=O)n(C)c32)cc1,-2%,.,i,.,i
C/C(=N\OC(=O)NC1CCCCC1)c1sc(-c2ccccc2)nc1C,20µM*,.,i,-25%,i
O=C(NCc1ccccc1Br)c1cnc2sc(N3CCCCCC3)nn2c1=O,14%,.,i,.,i
CCc1cc2c(N3CCN(c4ccccc4)CC3)ncnc2s1,13µM*,12%,i,7%,i
CCC(C)(C)NC(=O)C(c1ccc(C)cc1)N(CC1CCCO1)C(=O)CCC(=O)Nc1ccccn1 (configuration not stated),-3%,1%,i,13%,i
O=C(CSC1=NS(=O)(=O)c2ccccc21)Nc1ccccc1,35µM*,?,i,-2%,i
NC(=S)N/N=C/c1ccc(-n2nncc2-c2ccc(Cl)cc2)cc1,-2%,-8%,i,22µM*,i
O=C(NCc1ccc2c(c1)CCN2C(=O)c1ccccc1)c1cc2ccccc2[nH]1,5%,.,i,.,i
O=C(CCSc1ccc(Cl)cc1)c1ccco1,?,-10%,i,5%,i
CCn1nc(C(=O)Nc2nc(-c3ccccn3)cs2)c2ccccc2c1=O,?,-16%,i,7%,i
CC(C)c1ccccc1OCCNC(=O)c1cccnc1,-10%[0.397 µM],5%,i,-7%,i
COc1ccccc1-c1cc(C(F)(F)F)nc(N2CCOCC2)n1,22µM*,-27%,i,2%,i
COc1ccc(C2=NN(C(C)=O)CC2c2cccc([N+](=O)[O-])c2)cc1 (configuration not stated),11µM*,11%,i,-9%,.
CCOc1ccc(NC(=O)N2CCN(S(=O)(=O)c3ccc4c(ccn4C)c3)CC2)cc1,-21%,0%,40µM*,.,i
CC(=O)c1ccc(NC(=O)c2ccc([N+](=O)[O-])o2)cc1,16µM*,-53%,i,-19%,i
O=S(=O)(Nc1ccccc1)c1ccc(-c2cnc(C3CC3)o2)cc1,35µM*,-15%,i,1%,i
Cc1ccnc(NC(=S)NC(=O)c2cccs2)c1,16µM*,-7%,.,-3%,i
CCC(=O)N(CC)c1nc(-c2ccc(OC)cc2)cs1,5µM*,-23%,i,-3%,i
CCN(Cc1ccccc1)C(=O)c1ccc(C(=O)N(CC)Cc2ccccc2)cc1,0%,-1%,i,-5%,i
O=C(NCCc1ccc(F)cc1)NC12CC3CC(CC(C3)C1)C2,4%,-13%,i,15%,i
CCOc1ccccc1NS(=O)(=O)c1ccc(Br)s1,-18%,14µM*,i,0%,i
SMILES,TDP-43 yeast inh,aSyn rescue,FUS yeast rescue,Mito fusion act,Abeta yeast res
O=C(NCCc1ccc(Cl)cc1)c1cnc2n(c1=O)CCS2,35µM*,11%,i,5%,i
Cc1nc2ccc(NC(=O)COc3ccccc3)cc2s1,?,-68%,i,-34%,i
CN(C)CCN(C(=O)c1cccs1)c1nc2cc3c(cc2s1)OCCO3,-10%,-1%,i,-2%,i
COc1cc(/C=C/[N+](=O)[O-])ccc1OC(=O)/C=C/c1ccc(F)cc1,0.71µM*,-18%,i,-11%,i
O=C(OCc1nc2ccsc2c(=O)[nH]1)c1ccc(Cl)s1,18µM*,1%,i,-14%,i
COC(=O)[C@]12CCCCC=C1N(CCc1ccc(OC)c(OC)c1)C(=O)[C@H](CC(=O)N1CCOCC1)C2,13%,-6%,i,.,i
CCn1c(COc2cccc(C)c2)nnc1SCC(=O)Nc1cccc(C(=O)O)c1,5%,-1%,i,-3%,i
CCNC(=S)Nc1ccc(OCc2nc3ccccc3s2)cc1,?,-19%,i,-12%,i
NC(=S)Nc1cc2ccccc2c2ccccc12,22µM*,0%,i,-6%,i
CN(C(=O)C1CCC(=O)N(CCc2ccc(Cl)cc2)C1)C1CCOCC1 (configuration not stated),5%,0%,.,-1%,i
CCOc1ccc(C(=O)N2CCc3ccccc32)cc1,11%,-4%,i,1%,i
Cc1cc(C)c2nc(NNC(=O)c3ccc(S(=O)(=O)N4CCCC(C)C4)cc3)sc2c1 (configuration not stated),?,27%,i,-6%,i
Cn1c(=NN=Cc2ccccc2OCCO)sc2ccccc21,13µM*,5%,i,.,i
COc1ccc(-c2csc(C(O)c3cccnc3)n2)cn1 (configuration not stated),?,7%,i,.,i
O=C(Cn1cnc([N+](=O)[O-])c1)c1ccc(Cl)cc1,16µM*,0%,i,20%,i
CCOc1cc(N(CC)CC)ccc1/C=C(/C#N)c1nc2ccccc2[nH]1,7.1µM*,-22%,?,16%,i
Cc1occc1C(=O)Nc1ccccc1C(=O)O,-17%,-23%,i,3%,i
CC1CC(C)CN(C(=O)c2cc3cc(Br)cc(Br)c3o2)C1 (configuration not stated),32µM*,-8%,i,11%,i
COc1ccc(N(C(=O)COc2ccc(Br)cc2)S(=O)(=O)c2ccc(C)cc2)cc1,8%,.,i,.,i
O=C(/C=C/c1ccccc1)NC(=S)NNC(=O)c1cccnc1,16µM*,7%,i,-3%,?
Cc1ccc(-n2nc3c(c2NC(=O)C(C)C)CS(=O)(=O)C3)cc1,10%,?,i,0%,.
O=C(Nc1cccs1)Nc1ccc(Br)cc1F,14µM*,-21%,i,12%,i
